Measurements taken from ChEMBL document CHEMBL1961873, “Compounds: GSK PKIS; Assays: Nanosyn kinase panel” (2012).

Columns and labels:
[1] = biological target: Mitogen-activated protein kinase 3 (Homo sapiens) (UniProt P27361); conditions: at 1 µM;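 also: values are mean percent inhibition of MAPK3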
[2] = biological target: SRSF protein kinase 3 (Homo sapiens) (UniProt Q9UPE1); conditions: at 0.1 µM
[3] = biological target: SRSF protein kinase 3 (Homo sapiens) (UniProt Q9UPE1); conditions: at 1 µM
[4] = biological target: Mitogen-activated protein kinase 14 (Homo sapiens) (UniProt Q16539); conditions: at 0.1 µM
[5] = biological target: Mitogen-activated protein kinase 14 (Homo sapiens) (UniProt Q16539); conditions: at 1 µM
[6] = biological target: Mitogen-activated protein kinase 11 (Homo sapiens) (UniProt Q15759); conditions: at 0.1 µM
[7] = biological target: Mitogen-activated protein kinase 11 (Homo sapiens) (UniProt Q15759); conditions: at 1 µM
[8] = biological target: T1, Mitogen-activated protein kinase 13 (Homo sapiens) (UniProt O15264); conditions: at 0.1 µM
T1 sequence (whole entry): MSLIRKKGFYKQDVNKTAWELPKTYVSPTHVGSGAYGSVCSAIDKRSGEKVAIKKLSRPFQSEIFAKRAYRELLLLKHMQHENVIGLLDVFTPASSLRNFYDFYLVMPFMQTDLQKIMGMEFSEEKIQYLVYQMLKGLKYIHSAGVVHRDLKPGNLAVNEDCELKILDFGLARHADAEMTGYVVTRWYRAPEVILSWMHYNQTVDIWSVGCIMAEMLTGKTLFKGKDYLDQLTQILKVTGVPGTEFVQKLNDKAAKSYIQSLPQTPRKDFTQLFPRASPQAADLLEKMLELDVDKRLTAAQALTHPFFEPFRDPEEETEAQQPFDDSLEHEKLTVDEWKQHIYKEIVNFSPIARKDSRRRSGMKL

[9] = biological target: T1, Mitogen-activated protein kinase 13 (Homo sapiens); conditions: at 1 µM
[10] = biological target: T2, Mitogen-activated protein kinase 12 (Homo sapiens) (UniProt P53778); conditions: at 0.1 µM
T2 sequence (whole entry): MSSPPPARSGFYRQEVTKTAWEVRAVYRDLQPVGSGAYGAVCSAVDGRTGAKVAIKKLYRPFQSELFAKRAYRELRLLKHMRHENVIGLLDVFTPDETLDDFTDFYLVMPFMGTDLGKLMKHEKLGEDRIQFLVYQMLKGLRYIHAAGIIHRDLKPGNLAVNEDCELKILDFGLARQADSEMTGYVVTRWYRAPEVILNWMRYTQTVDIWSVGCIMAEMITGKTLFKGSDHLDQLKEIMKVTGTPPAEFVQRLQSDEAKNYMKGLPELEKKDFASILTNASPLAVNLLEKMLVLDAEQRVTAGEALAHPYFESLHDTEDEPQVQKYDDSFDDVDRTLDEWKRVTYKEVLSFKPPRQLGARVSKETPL

Chain of SRSF protein kinase 3 (Homo sapiens) (Q9UPE1 whole entry): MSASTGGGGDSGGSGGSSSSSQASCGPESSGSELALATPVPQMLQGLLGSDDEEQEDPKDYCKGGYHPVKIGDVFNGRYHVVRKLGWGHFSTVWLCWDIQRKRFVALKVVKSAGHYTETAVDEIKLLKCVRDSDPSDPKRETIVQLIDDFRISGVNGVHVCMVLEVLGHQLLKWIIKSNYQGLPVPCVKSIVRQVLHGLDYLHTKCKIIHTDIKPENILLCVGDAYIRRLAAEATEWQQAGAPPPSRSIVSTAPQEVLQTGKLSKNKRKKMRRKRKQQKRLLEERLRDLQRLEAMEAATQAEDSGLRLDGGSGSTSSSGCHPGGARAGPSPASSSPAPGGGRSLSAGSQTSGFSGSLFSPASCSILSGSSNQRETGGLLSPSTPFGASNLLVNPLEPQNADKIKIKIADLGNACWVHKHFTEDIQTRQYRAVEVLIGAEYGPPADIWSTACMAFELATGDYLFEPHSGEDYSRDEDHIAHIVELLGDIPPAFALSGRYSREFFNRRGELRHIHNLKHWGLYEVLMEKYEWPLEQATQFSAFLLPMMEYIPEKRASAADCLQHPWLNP
Chain of Mitogen-activated protein kinase 14 (Homo sapiens) (Q16539 whole entry): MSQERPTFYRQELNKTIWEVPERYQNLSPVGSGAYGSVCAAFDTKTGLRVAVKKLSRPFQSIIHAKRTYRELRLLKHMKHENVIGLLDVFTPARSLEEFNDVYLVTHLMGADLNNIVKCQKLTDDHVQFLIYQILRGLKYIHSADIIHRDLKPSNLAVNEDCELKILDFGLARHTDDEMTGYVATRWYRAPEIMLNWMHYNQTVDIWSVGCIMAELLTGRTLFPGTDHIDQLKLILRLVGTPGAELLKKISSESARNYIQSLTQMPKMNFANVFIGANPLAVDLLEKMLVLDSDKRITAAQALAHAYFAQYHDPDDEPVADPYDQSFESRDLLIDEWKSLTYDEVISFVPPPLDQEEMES
Chain of Mitogen-activated protein kinase 3 (Homo sapiens) (P27361 whole entry): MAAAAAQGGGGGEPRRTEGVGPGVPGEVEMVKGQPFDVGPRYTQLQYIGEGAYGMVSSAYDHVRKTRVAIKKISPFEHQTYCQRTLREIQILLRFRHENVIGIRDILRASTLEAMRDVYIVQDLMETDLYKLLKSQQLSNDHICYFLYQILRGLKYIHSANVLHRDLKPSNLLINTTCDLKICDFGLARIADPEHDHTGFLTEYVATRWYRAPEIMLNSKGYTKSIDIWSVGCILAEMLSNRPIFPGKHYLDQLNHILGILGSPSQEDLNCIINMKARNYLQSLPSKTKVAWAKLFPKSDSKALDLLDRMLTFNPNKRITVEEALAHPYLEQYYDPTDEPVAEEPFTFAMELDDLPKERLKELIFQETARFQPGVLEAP
Chain of Mitogen-activated protein kinase 11 (Homo sapiens) (Q15759 whole entry): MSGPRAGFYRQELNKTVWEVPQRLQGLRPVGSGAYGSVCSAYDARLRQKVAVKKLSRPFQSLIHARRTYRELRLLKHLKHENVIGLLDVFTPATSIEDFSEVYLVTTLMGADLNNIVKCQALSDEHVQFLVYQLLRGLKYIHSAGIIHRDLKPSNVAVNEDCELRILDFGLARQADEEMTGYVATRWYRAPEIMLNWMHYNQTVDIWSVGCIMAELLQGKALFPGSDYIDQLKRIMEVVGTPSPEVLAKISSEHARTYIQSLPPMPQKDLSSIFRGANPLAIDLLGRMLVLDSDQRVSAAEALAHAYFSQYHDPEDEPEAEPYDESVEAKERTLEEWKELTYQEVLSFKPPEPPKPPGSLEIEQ

| SMILES | inhibition [1] [%] | inhibition [2] [%] | inhibition [3] [%] | inhibition [4] [%] | inhibition [5] [%] | inhibition [6] [%] | inhibition [7] [%] | inhibition [8] [%] | inhibition [9] [%] | inhibition [10] [%] |
| --- | --- | --- | --- | --- | --- | --- | --- | --- | --- | --- |
| CCn1c(-c2nonc2N)nc2ccccc21 | 1.82 | 2.33 | 1.24 | 1.01 | 4.34 | 3.58 | 4.06 | 2.36 | 3.3 | 0.66 |
| NS(=O)(=O)c1ccc(Nc2ncc(-c3ccccc3)o2)cc1 | 3.8 | -0.01 | 1.63 | 3.61 | 9.04 | 6.06 | 7.67 | 3.81 | 5.86 | 0.56 |
| CC1=C(C(=O)Nc2cc(Cl)c3[nH]ncc3c2)C(c2ccc(C(F)(F)F)cc2)CC(=O)N1 (stereo not given) | 21.8 | -1.32 | -2.71 | -3.41 | 6.81 | 1.37 | 2.31 | 0.32 | 4.12 | 2.56 |
| CCn1c(-c2nonc2N)nc2cnc(Oc3cccc(NC(=O)c4ccc(N(C)C)cc4)c3)cc21 | 1.36 | -1.98 | -3.41 | -0.32 | 8.29 | 1.19 | 1.94 | -1.13 | 2.57 | 0.02 |
| COc1cc2ncn(-c3cc(OCc4ccccc4C(F)(F)F)c(C(=O)N(C)C)s3)c2cc1OC | -0.07 | -2.08 | -1.83 | 7.43 | 1.82 | -4.05 | 1.82 | -0.21 | 0.14 | 0.9 |
| COC(=O)c1sc(-n2cnc3cc(OC)c(OC)cc32)cc1OCc1ccccc1C(F)(F)F | 2.3 | -0.91 | -2.27 | 2.39 | 9.56 | 6.02 | 8.21 | -0.67 | 4.4 | 0.89 |
| CCN(CC)S(=O)(=O)c1ccc(OC)c(Nc2ncc(-c3ccccc3)o2)c1 | 4.26 | 0.09 | 0.88 | 1.78 | 1.27 | 3.74 | 4.45 | -0.22 | -0.16 | -2.06 |
| CC(=O)Nc1cccc(C#Cc2cncnc2Nc2ccc(OCc3cccc(F)c3)c(Cl)c2)c1 | 3.68 | 1.32 | -0.25 | 3.3 | 5.63 | 0.27 | 1.34 | 2.42 | 2.73 | 0.58 |
| Cc1ccc2c(-c3ccnc(Nc4ccccc4)n3)c(-c3ccc(F)cc3)nn2n1 | 14.5 | 1.07 | 1.53 | 71 | 88.5 | 34.1 | 73.3 | -0.61 | 5.7 | 0.48 |
| c1ccc(-c2nc3n(c2-c2ccc4c(c2)OCO4)CCC3)nc1 | 2.21 | -1.69 | -1.14 | 4.21 | 13.4 | 0.27 | 2.77 | 1.49 | 2.52 | 1.78 |
| CNC(=O)c1cncc(/C=C/c2ccccc2Cl)c1 | 2.18 | -0.92 | 2.45 | -6.55 | -0.16 | 2.14 | 2.01 | 1.17 | -0.14 | -1.75 |
| Fc1ccc(-c2nn3ccccc3c2-c2ccncc2)cc1 | 0.82 | -2.15 | 1.26 | 41.4 | 81.2 | 7.33 | 38.7 | -0.3 | 0.46 | 1.66 |
| Fc1cccc(COc2ccc(Nc3ncnc4sc(-c5ccco5)cc34)cc2Cl)c1 | 4.3 | -0.82 | 1.38 | 7.31 | 6.29 | 4.57 | 6.75 | 4.02 | 3.46 | 3.22 |
| FC(F)(F)c1cccc(-c2nn3ncccc3c2-c2ccnc(Nc3ccc4c(c3)OCCO4)n2)c1 | 2.04 | -0.87 | -0.58 | 30 | 73.7 | 14.1 | 52.2 | 0.07 | 3.46 | 3.07 |
| COc1ccc(CNC(=O)c2ccc(-c3cc(-c4nnc(C)o4)ccc3C)cc2)cc1 | 1.53 | 2.42 | 6.02 | 19.4 | 66.6 | 10.1 | 46.3 | 1.25 | 2.3 | 0.94 |
| COc1ccc(-c2cc(-c3c[nH]nc3-c3ccccn3)ccn2)cc1 | 8.82 | -0.83 | 0.75 | 7.92 | 37.2 | 4.7 | 14.1 | 2.12 | 4.1 | 4.31 |
| CC(=O)NCc1cccc(C#Cc2cncnc2Nc2ccc(OCc3cccc(F)c3)c(Cl)c2)c1 | 2.72 | -1.32 | -1.8 | 1.05 | -0.7 | 1.26 | -0.84 | -3.33 | 0.78 | 0.11 |

| SMILES | inhibition [1] [%] | inhibition [2] [%] | inhibition [3] [%] | inhibition [4] [%] | inhibition [5] [%] | inhibition [6] [%] | inhibition [7] [%] | inhibition [8] [%] | inhibition [9] [%] | inhibition [10] [%] |
| --- | --- | --- | --- | --- | --- | --- | --- | --- | --- | --- |
| CCCN(CCS(C)(=O)=O)Cc1ccc(-c2ccc3ncnc(Nc4ccc(OCc5cccc(F)c5)c(Cl)c4)c3c2)o1 | 2.62 | -1.91 | -0.61 | 10.4 | 4.25 | 0.78 | 0.65 | 4.35 | 2.64 | 0.9 |
| CN1CCC(n2cnc(-c3ccc(F)cc3)c2-c2ccnc(Nc3ccccc3)n2)CC1 | 6.33 | 0.1 | -0.07 | 84.1 | 90.8 | 50.7 | 81.4 | 3.08 | 22.5 | 3.56 |
| CC(C)(CO)CNC(=O)c1ccc2c(c1)/C(=N/Nc1ccc(S(N)(=O)=O)cc1)C(=O)N2 | 16.6 | -0.87 | -1.79 | 2.1 | 1.84 | 2.96 | 9.13 | -0.56 | 0.83 | -0.2 |
| Nc1ncc(-c2cccc(S(N)(=O)=O)c2)c2scc(-c3ccc(F)c(Cl)c3)c12 | 5.48 | -1.03 | 0.1 | 13.9 | 55.9 | 21.8 | 62.3 | 3.01 | 1.94 | 2.88 |
| CCn1c(-c2nonc2N)nc2c(C#CC(C)(C)O)ncc(OC3CCNCC3)c21 | 4.59 | 2.87 | -1.64 | 8.8 | 11.3 | 1.59 | 7.19 | 1.55 | 2.9 | 2.41 |
| COc1cccc(-c2c[nH]c3c(N/N=C/c4ccncc4)ncnc23)c1 | 6.39 | 1.36 | 1.67 | 7.04 | 13.3 | 2.44 | 7.25 | 6.19 | 38.2 | 1.88 |
| COc1cccc(-n2ncc3c(N/N=C/c4ccc(F)cc4)ncnc32)c1 | 3.8 | -0.53 | 1.02 | 2.2 | 7.4 | 4.13 | 6.02 | 6.87 | 6.81 | -0.23 |
| COc1cc(Nc2nccc(Nc3ccc4c(C)n[nH]c4c3)n2)cc(OC)c1OC | 2.18 | 1.08 | 0.79 | 4.78 | 10 | 2.04 | 6.13 | 3.72 | 4.71 | -0.26 |
| CNC(=O)c1cccc(C#Cc2cncnc2Nc2ccc(OCc3cccc(F)c3)c(Cl)c2)c1 | 0.63 | -4.28 | -0.55 | -0.67 | 3.2 | 1.64 | 1.73 | -0.77 | -0.49 | 0.07 |
| COc1ccc(-c2oc3ncnc(N)c3c2-c2ccc(NC(=O)Nc3cc(C(F)(F)F)ccc3F)cc2)cc1 | 4.66 | 2.74 | 48.7 | 4.62 | 30.4 | 5.32 | 37.8 | 1.95 | 15.3 | -3.37 |
| CNC(=O)c1cc(-c2ccc(F)cc2)cc(-c2ccc(S(=O)(=O)N3CCCC3)cc2)c1N | 1.92 | -1.6 | -0.52 | 4.95 | 4.5 | 1.39 | 3.19 | 3.39 | 2.91 | 2.77 |
| CS(=O)(=O)CCNCc1coc(-c2ccc3ncnc(Nc4ccc(OCc5ccccc5)cc4)c3c2)c1 | 4.16 | 0.59 | -0.06 | 3.52 | 5.25 | 1.13 | 5.1 | 1.6 | 1.56 | 1.93 |
| Fc1ccc(-c2cc(-c3c[nH]nc3-c3ccccn3)ccn2)cc1 | 4.81 | -1.32 | 1.09 | 5.14 | 37 | 5.12 | 12.5 | -1 | 3.97 | 2.24 |
| CCOc1ccc2c(-c3ccnc(Nc4cccc(C(F)(F)F)c4)n3)cnn2n1 | 2.69 | -2.63 | 1.62 | 3.75 | 1.48 | 5.24 | 2.69 | 1.99 | 0.75 | 0.81 |
| Cc1cccc2c1NC(=O)/C2=N\Nc1ccc(S(N)(=O)=O)cc1 | 2.55 | 0.51 | 1.03 | 3.09 | 5.54 | 1.05 | 1.3 | 1.89 | 3.48 | -3.68 |
| Nc1nc(-c2ccc(F)cc2)c(-c2ccc3ncccc3n2)s1 | 3.86 | -0.15 | 2.22 | 23.6 | 76.4 | 7.76 | 33.1 | 5.53 | 5.76 | 1.26 |
| COC(=O)Nc1nc2ccc(Oc3ccc(NC(=O)Nc4cccc(Cl)c4)cc3)cc2[nH]1 | -0.19 | -1.41 | 1.25 | 7.99 | 12 | 3.94 | 8.82 | 0.49 | -0.38 | 0.03 |
